Structures can show the parent of a compound that is named as a salt. ± gives the standard deviation of the averaged measurements.
How the values were obtained:
[1] = test system: MDA-MB-231; test: cell viability relative to vehicle unstimulated control (fraction); higher = more viable cells; conditions: pre-treatment time: 18 h then 24 h IFNg/TNF
[2] = test system: MDA-MB-231; test: kynurenine production, fold change vs DMSO IFNg/TNF control; higher = more kynurenine produced (less inhibition); conditions: pre-treatment time: 18 h then 24 h IFNg/TNF
Procedure, shortened: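 MDA-MB-231 cells were seeded in 96-well plates at 7 × 10^4/well and, 24 h later, pre-treated for 18 h with each natural product in 0.1% DMSO. They were then stimulated for 24 h at 37°C with IFNγ (1 U/ml) and TNF (6.25 ng/ml). Supernatants were treated with trichloroacetic acid and p-dimethylaminobenzaldehyde and read at 492 nm against 0–100 μM standards. Kynurenine production is expressed as fold change over cytokine-stimulated vehicle wells on the same plate and, in the first screening round, averaged across duplicate plates.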
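Wherever cell viability relative to vehicle unstimulated control is given: viability of the cells left after supernatant collection, read with Deep Blue dye added for 4 h, as absorbance at 570 nm minus 600 nm.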

Row | SMILES | cell viability [1] | kynurenine production [2]
1 | CN1C2CCC1CC(O)C2 (stereo unspecified) [Tropine] (compound dose: 10 uM) | 0.938 ± 0.13 | 0.902 ± 0.2
2 | CC(=O)O[C@H]1C[C@H](O[C@H]2[C@@H](O)C[C@H](O[C@H]3[C@@H](O)C[C@H](O[C@H]4CC[C@@]5(C)[C@H](CC[C@@H]6[C@@H]5C[C@@H](O)[C@]5(C)[C@@H](C7=CC(=O)OC7)CC[C@]65O)C4)O[C@@H]3C)O[C@@H]2C)O[C@H](C)[C@H]1O[C@@H]1O[C@H](CO)[C@@H](O)[C@H](O)[C@H]1O [Lanatoside C] (compound dose: 10 uM) | 0.607 ± 0.021 | 0.149 ± 0.015
3 | C=C1[C@H](OC(=O)c2ccccc2)C[C@H]2[C@@H](/C=C(\C)C(=O)[C@@]3(OC(C)=O)C[C@H](C)[C@H](OC(=O)c4ccccc4)[C@@H]3[C@H]1OC(C)=O)C2(C)C [Euphorbia factor L2] (compound dose: 10 uM) | 1.07 ± 0.015 | 0.384 ± 0.048
4 | CC1=C[C@H]2[C@@]3(O)[C@H](C)[C@@H](O)[C@]4(O)[C@H]([C@@H]3C=C(CO)C[C@]2(O)C1=O)C4(C)C [Phorbol] (compound dose: 10 uM) | 1.02 ± 0.074 | 0.894 ± 0.041
5 | CCCC(=O)O[C@@H]1[C@@H](C)[C@@]2(O)[C@@H](C=C(CO)C[C@]3(O)C(=O)C(C)=C[C@@H]23)[C@@H]2C(C)(C)[C@]12OC(=O)CCC [Phorbol 12,13-Dibutyrate] (compound dose: 10 uM) | 1.09 ± 0.072 | 0.781 ± 0.034
6 | COc1cc2c(c(OC)c1OC)-c1ccc(OC)c(=O)cc1[C@@H](NC(C)=O)CC2 [Colchicine] (compound dose: 10 uM) | 0.802 ± 0.097 | 0.234 ± 0.046
7 | C[C@@H]1C(=O)O[C@H]2[C@H](O)[C@@]34O[C@@H]5OC(=O)[C@H](O)[C@@]56[C@H](C(C)(C)C)[C@H](O)C(OC3=O)[C@]64[C@@]12O (stereo partly specified) [Ginkgolide C] (compound dose: 10 uM) | 0.9704 ± 0.0066 | 0.947 ± 0.088
8 | COc1cc(C[C@H]2C(=O)OC[C@@H]2Cc2ccc3c(c2)OCO3)cc(OC)c1OC [Yatein] (compound dose: 10 uM) | 0.9961 ± 0.0012 | 0.843 ± 0.035
9 | CCCCCCCCCCCCCC(=O)O[C@@H]1[C@@H](C)[C@@]2(O)[C@@H](C=C(CO)C[C@]3(O)C(=O)C(C)=C[C@@H]23)[C@@H]2C(C)(C)[C@]12OC(C)=O [12-O-tetradecanoyl phorbol-13-acetate] (compound dose: 10 uM) | 1.06 ± 0.043 | 0.858 ± 0.021
10 | O=C(/C=C/c1ccccc1)OC[C@H]1O[C@@H](O[C@@H]2OC=C[C@H]3[C@H](O)[C@@H]4O[C@]4(CO)[C@@H]23)[C@H](O)[C@@H](O)[C@@H]1O [Picroside I] (compound dose: 10 uM) | 0.9642 ± 0.0044 | 0.923 ± 0.05
11 | O=C(O)c1ccc(=O)[nH]c1 [6-hydroxypyridine-3-carboxylic acid] (compound dose: 10 uM) | 0.99 ± 0.039 | 0.821 ± 0.09
12 | COc1cc(C(=O)O[C@H]2[C@@H]3C=CO[C@@H](O[C@@H]4O[C@H](CO)[C@@H](O)[C@H](O)[C@H]4O)[C@@H]3[C@@]3(CO)O[C@@H]23)ccc1O [Picroside II] (compound dose: 10 uM) | 0.923 ± 0.039 | 0.919 ± 0.16
13 | CC(C)[C@]12O[C@H]1[C@@H]1O[C@@]13[C@@]1(C)CCC4=C(COC4=O)[C@@H]1C[C@@H]1O[C@@]13C2=O [Triptonide] (compound dose: 10 uM) | 0.637 ± 0.069 | 0.218 ± 0.019
14 | CC(=O)OC(C)(C)/C=C/C(=O)[C@](C)(O)[C@H]1[C@H](O)C[C@@]2(C)[C@@H]3CC=C4[C@H](C[C@H](O)C(=O)C4(C)C)[C@]3(C)C(=O)C[C@]12C [Cucurbitacin B] (compound dose: 10 uM) | 0.396 ± 0.061 | 0.189 ± 0.096
15 | CC(C)=CCC[C@@](C)(O)[C@H]1CC[C@]2(C)[C@@H]1[C@H](O)C[C@@H]1[C@@]3(C)CC[C@H](O)C(C)(C)[C@@H]3[C@@H](O[C@@H]3O[C@H](CO)[C@@H](O)[C@H](O)[C@H]3O)C[C@]12C [(20R)-Ginsenoside Rh1] (compound dose: 10 uM) | 0.9611 ± 0.0044 | 0.887 ± 0.031
16 | CC(=O)OC12COC1CC(O)C1(C)C(=O)C(O)C3=C(C)C(O)CC(O)(C(OC(=O)c4ccccc4)C21)C3(C)C (stereo unspecified) [10-Deacetylbaccatin III] (compound dose: 10 uM) | 0.999 ± 0.017 | 0.849 ± 0.18
17 | CN1[C@@H]2CC[C@H]1C[C@@H](OC(=O)C(CO)c1ccccc1)C2 (stereo partly specified) [Atropine sulfate] (compound dose: 10 uM) | 0.996 ± 0.016 | 0.795 ± 0.044
18 | CCCCCCCCCCCCCC(=O)O[C@@H]1[C@@H](C)[C@@]2(O)[C@@H](C=C(CO)C[C@]3(O)C(=O)C(C)=C[C@@H]23)[C@@H]2C(C)(C)[C@]12OC(C)=O [Phorbol 12-Myristate 13-Acetate] (compound dose: 10 uM) | 1.09 ± 0.038 | 1.01 ± 0.21
